# In PubChem BioAssay (NCI):
# About 83,000 compounds went through this panel and 20% of them were active in at least one assay; those are over-represented in the sample as a whole.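 For each line, cells grew in 96-well plates with the test compound present at a single concentration for 48 hours.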 Unmarked numbers belong to inactive results. Activity calls are given as the source filed them. Rule for the calls: active = growth percent below 10; inactive = the rest.
# Tested on: PC-3 prostate
# Assay: NCI-60 one-dose screen, 48 h (100 = growth as untreated, 0 = no growth, -100 = all killed)
# Conditions: 10 µM unless noted
row,Structure (SMILES),growth
1,O=C(COc1ccc(NC(=O)Nc2ccc(Cl)cc2)cc1)N/N=C/c1ccccc1,-72.9% (active)
2,COc1cc(/C=C/C(=O)c2ccccc2)ccc1Oc1nc(Nc2ccc(F)cc2)nc(N(C)C)n1,30.2%
3,CN(C)CCCNC(=O)c1cc(NC(=O)c2cc(NC(=O)c3ccc(/C=C/c4ccccc4)cc3)cn2C)cn1C,46.6%
4,COc1ccc(C(=O)/C=C/c2ccc(Oc3nc(Nc4ccc(F)cc4)nc(N(C)C)n3)c(OC)c2)cc1,50.5%
5,CN(C)CCOc1ccc(C(=O)C2[C@H](c3ccc(Cl)cc3)[C@@H](c3ccccc3)NC23C(=O)Nc2ccc(Br)cc23)cc1 (stereo partly drawn),-3.48% (active)
6,COc1ccc(-c2ccc(SCC(=O)NCCc3ccc(S(N)(=O)=O)cc3)nn2)cc1,81.8%
7,Cc1nc(Nc2ncc(C(=O)Nc3c(C)cccc3Cl)s2)cc(N2CCN(CCCNC(=O)COc3ccc(C4CCC(=O)NC4=O)cc3)CC2)n1 (stereo not drawn),44.1%
8,C=C1CCC2C3(C)COC(c4ccc(F)cc4)OC3CCC2(C)C1C/C=C1/C(=O)OCC1O (stereo not drawn),-43.6% (active)
9,O=c1onc(-c2cc3ccccc3nc2Cl)n1-c1cccc2ccccc12,40.4%
10,O=C1NC(=O)/C(=C/c2ccccc2OCc2cc3ccccc3nc2Cl)S1,112%
11,O=C(COc1ccc(NC(=O)Nc2ccc(Cl)c(Cl)c2)cc1)N=Nc1c(O)[nH]c2ccc(Br)cc12,-16.6% (active)
12,COc1cccc(/C=C/c2nc3ccccc3c(=O)n2CC(=O)Nc2ccc(Cl)cc2)c1,76.3%
13,COc1ccc(C(=O)/C=C/c2cccc(Cl)c2)cc1S(N)(=O)=O,31.7%
14,COc1cc(C2CC(c3cc(OC)c(OC)c(OC)c3)=NN2c2ccccc2)ccc1OCc1ccc(C)cc1 (stereo not drawn),92.9%
15,CCOP(=O)(OCCCl)c1nc(-c2ccc(C)cc2)oc1NCc1ccccc1 (stereo not drawn),44.4%
16,Cc1ccccc1[C@H]1C(C(=O)c2ccc(Cl)cc2)C2(N[C@@H]1c1ccccc1)C(=O)Nc1ccccc12 (stereo partly drawn),-22.6% (active)
17,Cc1ccccc1[C@H]1C(C(=O)c2ccc(Cl)cc2)C2(N[C@@H]1c1ccccc1)C(=O)Nc1ccc(Br)cc12 (stereo partly drawn),-4.58% (active)

row,Structure (SMILES),growth
1,Cc1cc(=O)oc2cc(OCCOc3ccc(/C=C/C(=O)Nc4ccccc4N)cc3)ccc12,32.1%
2,COc1cccc(/C=C/C(=O)c2ccc(OC)c(S(N)(=O)=O)c2)c1,48%
3,Cn1cc(NC(=O)c2cc(NC(=O)c3ccc(/C=C/c4ccccc4)cc3)cn2C)cc1C(=O)NCCCN1CCOCC1,38.1%
4,CN1CCN(Cc2ccc(C(=O)Nc3cccc(C#Cc4cccc5[nH]nc(N)c45)c3)cc2C(F)(F)F)CC1,-22.9% (active)
5,CCCn1cc(-c2nc(Nc3ccc(C(=O)NCCCCNc4cccc5c4C(=O)N(C4CCC(=O)NC4=O)C5=O)cc3)nc3[nH]ccc23)cn1 (stereo not drawn),3.62% (active)
6,COc1c(F)ccc(C(=O)Nc2ccc3nc(NC(=O)C4CCCN(S(=O)(=O)c5ccc(C(F)(F)F)cc5)C4)sc3c2)c1F (stereo not drawn),57.7%
7,Cn1nc(C(F)(F)F)cc1-c1cc(Cl)c(COc2ccc(Cl)cc2)c(-c2ccc(Cl)c(C(F)(F)F)c2)c1O,-12.3% (active)
8,COc1ccc(C(=O)/C=C/c2ccccc2Br)cc1S(N)(=O)=O,21%
9,COc1ccc2c(c1)c(/C=N/Nc1ccc3ccccc3n1)cn2C,7.27% (active)
10,COc1c(F)ccc(C(=O)Nc2ccc3nc(NC(=O)C4CCCN(S(=O)(=O)c5ccc(Br)c(F)c5)C4)sc3c2)c1F (stereo not drawn),62.6%
11,COc1cc(OC)cc(-c2cc3ccc(N(C)C)cc3c(=O)[nH]2)c1,35.7%
12,Clc1cccc(-c2ccc(OCCCN3CCN(c4ccncc4)CC3)cc2)c1,-8.32% (active)
13,CC12CC[C@@H]3[C@]4(C)COC(c5cn[nH]c5-c5ccc(Br)cc5)O[C@@H]4CC[C@@]3(C)[C@@H]1CC(C1=CCOC1=O)O2 (stereo partly drawn),24.2%
14,CC12CC[C@@H]3[C@]4(C)COC(c5cn[nH]c5-c5cccc(Cl)c5)O[C@@H]4CC[C@@]3(C)[C@@H]1CC(C1=CCOC1=O)O2 (stereo partly drawn),12.6%
15,CCCSc1nc(Nc2ccc(S(N)(=O)=O)cc2)c(C#N)c(-c2ccc(Cl)cc2)n1,64.3%
16,COc1ccc(-c2nc3ccc(C(=O)NN4C(=O)c5ccc([N+](=O)[O-])cc5C4=O)cc3[nH]2)cc1,90.5%
